This passage reports growth inhibition results from PubChem BioAssay (NCI).

The structures appear in SMILES notation. This is part of a sample that, as a whole, favours compounds with a hit. Of some 79,000 tested, about 15% had one in any assay. A number with no mark means an inactive call. Activity calls are given as the source filed them. Cut-off read from the data, not from the text of the source: active = growth inhibition above about 70%; inactive = the rest.

Assay [1] can be described thus: NCI Yeast Anticancer Drug Screen. Data for the rad50 strain (AID 155).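 Note: 0% = growth of vehicle-only cultures of the same strain.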 The note with it: S. cerevisiae rad50 strain growth inhibition; at 50.0 µM; active compounds read high. Summed up:
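Growth of the mutant yeast was measured after compound exposure and referenced to vehicle-treated cultures.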

A short description of assay [2]: NCI Yeast Anticancer Drug Screen. Data for the mec2-1 strain (AID 157). The note with it: S. cerevisiae mec2-1 strain, at 50.0 µM, active compounds read high. Summed up:
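Cells of the genetically defined mec2-1 yeast strain are incubated with test compound. Inhibition of growth is calculated against vehicle-treated controls.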

Assay [3] can be described thus: NCI Yeast Anticancer Drug Screen. Data for the sgs1 mgt1 strain (AID 161).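 Note: 0% = growth of cultures given vehicle only.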 The note with it: S. cerevisiae sgs1 mgt1 strain, at 50.0 µM, active compounds read high. Summed up: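 Read-out: growth inhibition vs vehicle controls. Cells: mutant yeast strain deficient in DNA damage repair.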
The nature of assay [4]: NCI Yeast Anticancer Drug Screen. Data for the cln2 rad14 strain (AID 165).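 Note: 0% = growth equal to vehicle treated cultures.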 The note with it: S. cerevisiae cln2 rad14 strain, at 50.0 µM, active compounds read high. Summed up: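 The screen exposed genetically defined yeast (cln2 rad14) to test compounds and scored growth inhibition relative to vehicle-treated controls.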
Assay [5] is described as follows: NCI Yeast Anticancer Drug Screen. Data for the bub3 strain (AID 167). The note with it: S. cerevisiae bub3 mutant strain, at 50.0 µM, active compounds read high. The procedure, abridged: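 Whole-cell yeast assay. The mutant strain was incubated with compounds, and growth inhibition was determined by comparison with vehicle-treated cells.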
Assay [6] can be described thus: NCI Yeast Anticancer Drug Screen. Data for the mlh1 rad18 strain (AID 175). The note with it: S. cerevisiae mlh1 rad18 strain growth inhibition; at 50.0 µM; active compounds read high. Summed up: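 Compound-treated yeast growth, normalised to vehicle controls. Strain bears defined DNA repair mutations.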

As for `O=[N+]([O-])c1ccc(OS(=O)(=O)O)cc1`, the growth inhibition was 17.8% in assay [1]; 4.45% in assay [2]; 20.5% in assay [3]; -9.85% in assay [4]; -4.1% in assay [5]; 8.55% in assay [6].

In the case of `CCOC(=O)NC(Nc1ccc([N+](=O)[O-])cc1)(C(F)(F)F)C(F)(F)F`, the growth inhibition was 45.4% in assay [1]; 40.2% in assay [2]; 22.8% in assay [3]; 32.1% in assay [4]; 42% in assay [5]; 59.1% in assay [6].

Take `CCN(CC)CCC(=O)c1ccc(C)cc1`: the growth inhibition in assay [1] is -37.4%; in assay [2] it was -46.8%; in assay [3] it was -26.1%; in assay [4] it was 11.2%; in assay [5], 0.5%; in assay [6], -23.1%.

With `CN(NC(=O)CCCl)C1=NCCN1`, the growth inhibition is 5.15% in assay [1]; -4.6% in assay [2]; -3.95% in assay [3]; -11% in assay [4]; 8.1% in assay [5]; 16.7% in assay [6].

Regarding `COc1ccc(C(O)(c2ccc(OC)cc2)c2ccccc2Cc2ccccc2OC)cc1`, the growth inhibition in assay [1] is -61.6%; in assay [2], 1.65%; in assay [3] it was -22.3%; in assay [4], -20.6%; in assay [5], 0.65%; in assay [6], -21.4%.

`Nc1nc(-c2cc(Br)ccc2N=NN2CCOCC2)nc2ccc(Br)cc12`: the growth inhibition in assay [1] was 98.8% (active); in assay [2] it was 99.1% (active); in assay [3] it was 99.3% (active); in assay [4], 98.8% (active); in assay [5], 99% (active); in assay [6] it was 99% (active).

Turning to `CC(=O)NC(C)c1ccc(N=NN2CCCC2)cc1` (stereo unspecified), the growth inhibition in assay [1] was 19.6%; in assay [2], -6%; in assay [3], 20%; in assay [4] it was 19.9%; in assay [5], 25.3%; in assay [6] it was -30.5%.

Take `Cc1nnnn1C12CC3CC(CC(C3)C1)C2`: the growth inhibition was 11.7% in assay [1]; 5.7% in assay [2]; -5.75% in assay [3]; -14.3% in assay [4]; -15.7% in assay [5]; 15.1% in assay [6].

Take `C#CC(C)(C)OCC(O)CCl` (stereo unspecified): the growth inhibition in assay [1] is 1.85%; in assay [2], 5.65%; in assay [3], 1.65%; in assay [4] it was -28.8%; in assay [5], -15.4%; in assay [6] it was 2.45%.

With `O=C1NCC/C1=C\c1ccccc1`, the growth inhibition in assay [1] is -7.2%; in assay [2] it was -10.7%; in assay [3], -4.6%; in assay [4] it was -8.05%; in assay [5], -6.65%; in assay [6], -15.4%.

As for `Nc1ccc(C(=O)Nc2ccccn2)cc1`, the growth inhibition in assay [1] was -9.1%; in assay [2], -9.55%; in assay [3], -13.4%; in assay [4], -27.6%; in assay [5], 3.1%; in assay [6], -2.55%.

Take `CCOC(=O)Nc1cccc(Cl)c1Cl`: the growth inhibition in assay [1] was -31.1%; in assay [2], -39.1%; in assay [3] it was -22.4%; in assay [4] it was 6.75%; in assay [5], -27.9%; in assay [6], -8%.

Regarding `Cn1ccnc1SC(=O)C(Cl)(c1ccccc1)c1ccccc1`, the growth inhibition in assay [1] was -13.2%; in assay [2], 5.85%; in assay [3] it was -0.8%; in assay [4], -18.4%; in assay [5], 0.35%; in assay [6], 5.45%.

Turning to `O=C(Nc1cccc(Cl)c1)C(Br)C(Br)c1ccccc1` (stereo unspecified), the growth inhibition is 97.8% (active) in assay [1]; 99.2% (active) in assay [2]; 99.3% (active) in assay [3]; 99.2% (active) in assay [4]; 98.5% (active) in assay [5]; 98.7% (active) in assay [6].

As to `O=C1c2ccccc2C2(c3ccccc3)C=NNC12c1ccccc1` (stereo unspecified), the growth inhibition was 21.5% in assay [1]; 6.9% in assay [2]; 18.2% in assay [3]; 4.4% in assay [4]; 55.5% in assay [5]; 25.1% in assay [6].

For the compound `NCCNc1nc(NCCN)nc(N(CCN)CCN)n1`, the growth inhibition was 4.85% in assay [1]; -4.9% in assay [2]; 7.6% in assay [3]; 9% in assay [4]; -17.3% in assay [5]; 4.05% in assay [6].

In the case of `CCCC(CC/C(C)=N/NC(N)=O)[N+](=O)[O-]` (stereo unspecified), the growth inhibition in assay [1] is -20.1%; in assay [2] it was -9.25%; in assay [3] it was 0.05%; in assay [4], -9.55%; in assay [5] it was 4.75%; in assay [6] it was 8.5%.

Turning to `CC1CN(CCO)C(C)(C)C1` (stereo unspecified), the growth inhibition was 4.6% in assay [1]; 17.8% in assay [2]; -6.3% in assay [3]; -12.8% in assay [4]; -9.2% in assay [5]; -17% in assay [6].

For `O=c1[nH]c2ccccc2c2ccc(Br)cc12`, the growth inhibition in assay [1] is 17.4%; in assay [2], -6.1%; in assay [3] it was -2.65%; in assay [4] it was 7.3%; in assay [5], -3%; in assay [6] it was 18.5%.

Consider `c1ccc2oc(C34OC5CC(CC(C5)O3)O4)nc2c1`, for which the growth inhibition is 24.8% in assay [1]; 13.2% in assay [2]; 21.9% in assay [3]; 11.1% in assay [4]; 0.5% in assay [5]; 10% in assay [6].

Turning to `CC1(C)CC(=O)C(C=O)C(=O)C1`, the growth inhibition in assay [1] was -6.85%; in assay [2], -13.7%; in assay [3] it was -38.3%; in assay [4], -2.3%; in assay [5], 3%; in assay [6], -22.9%.
